The target in test [1] is T1, Inhibitor of nuclear factor kappa-B kinase subunit epsilon (Homo sapiens) (UniProt Q14164).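 Note: reported values are averaged percent inhibition figures against human IKKε.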
T1 sequence (whole entry): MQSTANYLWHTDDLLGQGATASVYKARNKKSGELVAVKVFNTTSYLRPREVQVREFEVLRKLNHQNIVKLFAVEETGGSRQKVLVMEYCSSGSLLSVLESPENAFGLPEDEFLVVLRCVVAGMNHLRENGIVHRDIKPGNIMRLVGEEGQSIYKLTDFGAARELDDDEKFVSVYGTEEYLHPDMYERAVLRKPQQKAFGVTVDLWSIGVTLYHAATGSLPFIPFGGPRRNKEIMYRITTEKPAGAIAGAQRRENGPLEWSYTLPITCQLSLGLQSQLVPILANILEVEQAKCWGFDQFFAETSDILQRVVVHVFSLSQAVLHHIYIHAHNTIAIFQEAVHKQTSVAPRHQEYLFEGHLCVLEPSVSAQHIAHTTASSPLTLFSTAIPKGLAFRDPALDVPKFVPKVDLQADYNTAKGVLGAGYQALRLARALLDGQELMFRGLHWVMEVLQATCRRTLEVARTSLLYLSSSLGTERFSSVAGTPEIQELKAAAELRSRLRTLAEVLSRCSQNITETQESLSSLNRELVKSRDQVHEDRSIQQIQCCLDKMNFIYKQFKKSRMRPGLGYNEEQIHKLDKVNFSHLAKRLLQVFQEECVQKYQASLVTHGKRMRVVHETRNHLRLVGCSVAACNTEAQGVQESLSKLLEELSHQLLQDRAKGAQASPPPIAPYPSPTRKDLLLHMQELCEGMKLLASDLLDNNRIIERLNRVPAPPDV
The following applies: at 1 µM.

Test [2] deals with T2, Serine/threonine-protein kinase Nek1 (Homo sapiens) (UniProt Q96PY6).
T2 sequence (whole entry): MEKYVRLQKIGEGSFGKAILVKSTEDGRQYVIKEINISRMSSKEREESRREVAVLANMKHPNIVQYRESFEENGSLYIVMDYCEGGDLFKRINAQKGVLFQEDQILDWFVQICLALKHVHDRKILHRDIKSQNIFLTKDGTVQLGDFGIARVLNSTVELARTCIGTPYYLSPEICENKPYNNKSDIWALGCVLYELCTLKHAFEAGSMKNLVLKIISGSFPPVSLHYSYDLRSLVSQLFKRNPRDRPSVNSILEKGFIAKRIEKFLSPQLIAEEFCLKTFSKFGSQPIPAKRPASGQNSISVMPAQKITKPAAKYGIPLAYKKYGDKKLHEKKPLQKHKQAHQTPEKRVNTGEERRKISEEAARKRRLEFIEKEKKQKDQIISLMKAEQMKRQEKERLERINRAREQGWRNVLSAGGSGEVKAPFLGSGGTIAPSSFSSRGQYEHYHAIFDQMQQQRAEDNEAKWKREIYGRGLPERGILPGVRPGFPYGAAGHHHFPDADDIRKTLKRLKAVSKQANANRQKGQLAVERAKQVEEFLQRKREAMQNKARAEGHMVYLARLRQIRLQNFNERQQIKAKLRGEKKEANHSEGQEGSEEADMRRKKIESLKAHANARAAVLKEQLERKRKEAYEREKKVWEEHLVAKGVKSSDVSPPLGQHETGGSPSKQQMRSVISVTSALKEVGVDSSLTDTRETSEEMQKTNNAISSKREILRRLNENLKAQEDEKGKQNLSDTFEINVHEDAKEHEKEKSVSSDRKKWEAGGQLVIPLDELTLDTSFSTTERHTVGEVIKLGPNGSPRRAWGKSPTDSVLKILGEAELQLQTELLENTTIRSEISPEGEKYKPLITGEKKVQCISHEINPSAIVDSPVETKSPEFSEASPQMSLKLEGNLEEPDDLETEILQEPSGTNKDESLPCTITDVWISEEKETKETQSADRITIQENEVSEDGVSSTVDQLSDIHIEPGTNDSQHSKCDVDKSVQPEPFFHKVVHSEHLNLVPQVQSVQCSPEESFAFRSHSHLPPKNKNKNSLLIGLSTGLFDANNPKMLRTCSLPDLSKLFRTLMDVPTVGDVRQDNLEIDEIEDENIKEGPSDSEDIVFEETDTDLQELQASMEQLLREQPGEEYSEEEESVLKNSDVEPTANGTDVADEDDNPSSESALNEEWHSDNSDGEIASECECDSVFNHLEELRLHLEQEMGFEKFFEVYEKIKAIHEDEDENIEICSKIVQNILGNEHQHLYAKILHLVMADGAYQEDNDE
As to conditions: at 0.1 µM.

The target of test [3] is T2, Serine/threonine-protein kinase Nek1 (Homo sapiens). The following applies: at 1 µM.
In test [4] the target is T3, Serine/threonine-protein kinase Nek2 (Homo sapiens) (UniProt P51955).
T3 sequence (whole entry): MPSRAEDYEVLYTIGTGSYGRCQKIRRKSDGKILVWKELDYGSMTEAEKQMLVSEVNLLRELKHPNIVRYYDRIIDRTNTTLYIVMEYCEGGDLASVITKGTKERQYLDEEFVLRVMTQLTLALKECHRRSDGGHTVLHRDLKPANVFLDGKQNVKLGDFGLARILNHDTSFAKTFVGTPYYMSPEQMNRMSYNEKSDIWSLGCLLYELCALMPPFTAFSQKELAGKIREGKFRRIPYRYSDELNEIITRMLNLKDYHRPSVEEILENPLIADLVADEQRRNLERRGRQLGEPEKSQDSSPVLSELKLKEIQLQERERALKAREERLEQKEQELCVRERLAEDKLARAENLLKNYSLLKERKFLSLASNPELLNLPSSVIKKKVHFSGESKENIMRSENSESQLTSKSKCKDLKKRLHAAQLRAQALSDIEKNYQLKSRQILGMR
The following applies: at 0.1 µM.

Test [5] addresses T3, Serine/threonine-protein kinase Nek2 (Homo sapiens). As to conditions: at 1 µM.
Test [6] concerns the target Serine/threonine-protein kinase Nek6 (Homo sapiens) (UniProt Q9HC98). The following applies: at 0.1 µM.
Test [7] has the same target. The following applies: at 1 µM.
In test [8] the target is Serine/threonine-protein kinase Nek7 (Homo sapiens) (UniProt Q8TDX7). The following applies: at 0.1 µM.
The target is the same in test [9]. As to conditions: at 1 µM.
Test [10] has as its target T4, Serine/threonine-protein kinase Nek9 (Homo sapiens) (UniProt Q8TD19).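 Note: reported value is the mean percent inhibition of NEK9.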
T4 sequence (whole entry): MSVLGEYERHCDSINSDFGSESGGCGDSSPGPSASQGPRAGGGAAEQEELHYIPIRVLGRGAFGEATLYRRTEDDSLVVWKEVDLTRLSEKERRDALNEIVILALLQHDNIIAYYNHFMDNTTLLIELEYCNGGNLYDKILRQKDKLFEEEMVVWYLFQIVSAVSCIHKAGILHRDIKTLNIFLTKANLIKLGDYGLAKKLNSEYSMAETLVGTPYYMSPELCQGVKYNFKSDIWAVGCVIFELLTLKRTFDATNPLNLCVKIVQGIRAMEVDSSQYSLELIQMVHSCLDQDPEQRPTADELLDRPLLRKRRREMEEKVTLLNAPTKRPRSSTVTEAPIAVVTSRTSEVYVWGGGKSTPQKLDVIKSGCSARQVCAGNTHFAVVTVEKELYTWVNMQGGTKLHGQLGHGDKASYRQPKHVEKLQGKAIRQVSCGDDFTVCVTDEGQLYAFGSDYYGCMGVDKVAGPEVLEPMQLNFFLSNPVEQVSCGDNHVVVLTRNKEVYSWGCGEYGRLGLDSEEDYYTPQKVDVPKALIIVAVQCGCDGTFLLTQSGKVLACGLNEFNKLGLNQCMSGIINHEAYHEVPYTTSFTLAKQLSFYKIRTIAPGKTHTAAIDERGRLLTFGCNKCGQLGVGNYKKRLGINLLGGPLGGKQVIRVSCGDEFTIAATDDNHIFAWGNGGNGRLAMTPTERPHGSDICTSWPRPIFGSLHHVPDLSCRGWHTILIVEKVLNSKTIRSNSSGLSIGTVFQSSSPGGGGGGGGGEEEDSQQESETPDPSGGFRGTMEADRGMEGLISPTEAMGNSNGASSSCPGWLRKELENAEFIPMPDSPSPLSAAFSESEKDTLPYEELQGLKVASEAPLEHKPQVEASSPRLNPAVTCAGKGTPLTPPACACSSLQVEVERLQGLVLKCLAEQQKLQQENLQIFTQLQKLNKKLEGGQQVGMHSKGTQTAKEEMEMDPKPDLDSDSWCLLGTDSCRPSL
The following applies: at 0.1 µM.

Serine/threonine-protein kinase Nek7 (Homo sapiens), sequence (Q8TDX7 whole entry, looked up): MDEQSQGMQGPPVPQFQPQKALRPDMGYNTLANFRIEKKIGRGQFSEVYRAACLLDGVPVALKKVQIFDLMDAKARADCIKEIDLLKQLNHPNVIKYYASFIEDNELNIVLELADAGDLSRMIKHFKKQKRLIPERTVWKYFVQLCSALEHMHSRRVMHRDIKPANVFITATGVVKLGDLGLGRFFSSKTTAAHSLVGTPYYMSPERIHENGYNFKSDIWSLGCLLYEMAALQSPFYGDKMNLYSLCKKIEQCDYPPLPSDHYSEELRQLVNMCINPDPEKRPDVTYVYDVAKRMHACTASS
Serine/threonine-protein kinase Nek6 (Homo sapiens), sequence (Q9HC98 whole entry): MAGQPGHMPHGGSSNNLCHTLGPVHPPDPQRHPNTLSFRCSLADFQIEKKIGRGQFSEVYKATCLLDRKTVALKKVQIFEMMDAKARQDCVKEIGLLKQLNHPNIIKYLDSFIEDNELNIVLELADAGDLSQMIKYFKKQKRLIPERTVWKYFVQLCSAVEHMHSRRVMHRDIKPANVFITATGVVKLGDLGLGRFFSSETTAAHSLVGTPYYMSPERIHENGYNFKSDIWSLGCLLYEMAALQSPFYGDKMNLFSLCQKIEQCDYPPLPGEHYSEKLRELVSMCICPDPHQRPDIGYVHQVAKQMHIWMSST

Turning to `C[C@@H](Oc1cc(-n2cnc3ccc(OC[C@@H](O)CO)cc32)sc1C(N)=O)c1ccccc1Cl`, the inhibition in test [1] is -0.86%; in test [2], 13.6%; in test [3] it was 55%; in [4], 3.01%; in [5] it was 19.7%; in [6], -1.54%. The inhibition was -3.82% in test [7], 0.63% in [8], 0.36% in [9] and 62.4% in [10].

Consider `CCS(=O)(=O)c1ccc(OC)c(Nc2ncc(-c3cccc(OC)c3)o2)c1`, for which the inhibition in [1] is 4.13%; in test [2] it was 0.44%; in test [3], 1.45%; in test [4] it was 2.73%; in test [5] it was 2.94%; in [6], -1.47%. Moreover, the inhibition in test [7] came to 0.87%; in [8], 2.84%; in test [9], 2.42%; in [10] it was 4.19%.

Consider `NS(=O)(=O)c1cccc(-c2cc3ccncc3cc2OCc2ccccc2)c1`, for which the inhibition in test [1] amounted to 5.04%; in test [2] it was 2.64%; in test [3], 2.55%; in [4] it was 5.53%; in [5], 6.81%; in [6] it was 0.87%. Besides, the inhibition in test [7] is -0.35%; in [8], 5.92%; in test [9], 3.78%; in test [10], 2.36%.

As for `COC(=O)c1cncc(/C=C/c2c(C)cc(O)cc2C)c1`, the inhibition in test [1] is 8.63%; in test [2] it was 1.51%; in test [3], 3.23%; in test [4], 4.54%; in [5] it was 3.91%; in test [6] it was 0.94%. Besides, the inhibition stood at 4.21% in test [7], 2.47% in test [8], 1.56% in test [9] and 2.09% in test [10].

Turning to `NS(=O)(=O)c1cccc(Nc2cc(-c3ccc(F)cc3)n[nH]2)c1`, the inhibition was found to be 8.08% in [1]; 1.79% in test [2]; 3.87% in test [3]; 4.43% in [4]; 6.1% in test [5]; 2.48% in test [6]. In addition, the inhibition in [7] came out at 6.59%; in test [8], 4.33%; in [9] it was 4.76%; in test [10] it was 10.6%.

Consider `Cc1ccc(C(=O)NC2CC2)cc1-c1ccc2[nH]ncc2c1`, for which the inhibition is -3.47% in test [1]; -0.31% in test [2]; 1.87% in test [3]; -2.19% in test [4]; 0.98% in test [5]; -3.09% in test [6]. The inhibition is -3.72% in test [7], -7.62% in test [8], -4.5% in [9] and 0.32% in test [10].

Consider `COC(=O)c1ccc2c(c1)C(=Cc1cc(Br)c(O)c(Br)c1)C(=O)N2`, for which the inhibition was determined as 13.9% in test [1]; 2.53% in [2]; 2.21% in test [3]; 4.16% in test [4]; 2.86% in test [5]; 0.58% in [6]. Also, the inhibition came to 2.21% in test [7], 4.31% in [8], 8.9% in test [9] and 6.38% in test [10].

As for `Cc1cc(-c2ccccn2)cc(C)c1/C=C/c1cncc(-c2nn[nH]n2)c1`, the inhibition came out at 5.98% in test [1]; 1.6% in test [2]; 2.75% in test [3]; 5.75% in [4]; 4.38% in test [5]; 0.78% in test [6]. Besides, the inhibition in test [7] was determined as 3.18%; in [8], 2.68%; in [9] it was 7.82%; in test [10], 5.24%.

Turning to `O=C(Nc1ccc(Oc2ccc3[nH]c(NC(=O)c4ccco4)nc3c2)cc1)Nc1cc(C(F)(F)F)ccc1F`, the inhibition in test [1] was -0.41%; in [2] it was 0.66%; in test [3] it was 0.27%; in [4], 0.32%; in test [5] it was 0.28%; in test [6] it was -0.01%. Besides, the inhibition was -0.32% in [7], 0.83% in [8], 0.99% in [9] and -0.1% in [10].
